Out of some 85,000 compounds screened, about 440 (0.52%) showed an effect of 50% or more. Many of the other results were omitted from the sample, so strong results are more common in it than they were.
Assay: In vitro enzyme assay to detect hydrolysis of chlorophenol red-beta-D-[…] directly proportional to the number of Toxoplasma stably expressing beta-galactosidase
Assay type: functional, organism-based, Toxoplasma gondii
Set-up: scale not given: in the data most compounds retested in dose-response had high values

## O=C1CC(C(=O)N2CCOC3(CCCC3)C2)CCN1 (stereo not given)
50 µM
  Percent Effect: -8.974%

## O=C(c1ccc(COc2ccccc2Cl)o1)N1N=CCC1(O)C(F)(F)F (stereo not given)
10 µM
  Percent Effect: 45.92%

## CCCc1nc(N2CCCCCC2)c2c(n1)c(C)nn2CC
10 µM
  Percent Effect: 14.57%

## CC(=O)Nc1ncc(S(=O)(=O)N2CCN(C3CCCCC3)CC2)s1
10 µM
  Percent Effect: -4.699%

## Cc1cc(C(=O)N(C)Cc2cccs2)nc(N2CCOCC2)n1
10 µM
  Percent Effect: -10.44%

## CCC1=NC(SCC(=O)c2ccccc2)c2cc(CC)sc2N1 (stereo not given)
10 µM
  Percent Effect: 88.55%

## CCn1cc(CN(C)S(=O)(=O)c2ccccc2)cn1
10 µM
  Percent Effect: 61.21%

## O[C@@H]1CN(c2cnc3ccccc3n2)CC[C@H]1c1ccc2c(c1)OCO2
10 µM
  Percent Effect: 20.57%

## CCNC(=O)c1cc2ccccc2n1C
50 µM
  Percent Effect: -19.31%

## CCn1ccnc1CN(C)CCC(=O)NC(C)C
50 µM
  Percent Effect: 14.34%

## COc1c(C(=O)NCc2cccnc2)nnn1Cc1ccc(C)cc1
10 µM
  Percent Effect: 3.825%

## CCOCC(C)OC(=O)c1ccnn1C (stereo not given)
50 µM
  Percent Effect: 57.1%

## NC1CCCN(Cc2ccccc2)C1=O (stereo not given)
50 µM
  Percent Effect: 3.99%

## CCOCCC(=O)Nc1ccnn1-c1ccc(Cl)cc1
10 µM
  Percent Effect: -1.702%

## CC1CCN(C(=O)CN2CC(c3nc(C4CC4)no3)C2)CC1.O=C(O)C(=O)O
10 µM
  Percent Effect: -17.41%

## Cc1ccc(CN2Cc3nnn(C)c3C(COCC(=O)N(C)C)C2)s1.O=C(O)C(F)(F)F (stereo not given)
10 µM
  Percent Effect: -13.89%

## Cn1cc(NC(=O)CC2C=CCC2)cc(Br)c1=O (stereo not given)
50 µM
  Percent Effect: -2.451%

## CC(C)NC(=O)C1CN(C(=O)CCc2ccccc2)CC12CCOCC2 (stereo not given)
10 µM
  Percent Effect: 56.76%

## CC1C(=O)NCCN1C(=O)c1cc(-c2ccco2)on1 (stereo not given)
50 µM
  Percent Effect: 0.5841%

## CCOc1ccc2ccccc2c1CNCC1CCS(=O)(=O)C1.Cl (stereo not given)
10 µM
  Percent Effect: -7.781%

## O=c1cc(Cn2ccnc2)nc2n1CCCN(Cc1ccco1)C2
10 µM
  Percent Effect: -0.8368%

## CC(=O)Nc1ncc(S(=O)(=O)Nc2ccccc2F)s1
10 µM
  Percent Effect: 61.48%

## CCNCCCNCc1ccc2c(c1)n(C)c(=O)n2C
50 µM
  Percent Effect: 0.7261%

## COc1cccc(NC(=O)Nc2ccc3c(c2)CC(=O)N3)c1
10 µM
  Percent Effect: 14.2%

## c1cc(-c2nnc3sc(CCN4CCCC4)nn23)ccn1
10 µM
  Percent Effect: -1.928%

## CN(C)c1nc(CN)cs1
50 µM
  Percent Effect: -3.708%

## COc1ccccc1CNC(=O)C1=NN(c2ccc(C)cc2)C(=O)CN1
10 µM
  Percent Effect: 57.58%

## CN1C(=O)c2ccc(C(=O)N(Cc3cnn(C)c3)C3CC3)cc2C1=O
10 µM
  Percent Effect: -5.009%

## COC(=O)Nc1nc2c(s1)CN(C(=O)NCc1cccs1)CC2
10 µM
  Percent Effect: 1.645%

## CC(=O)NCCCc1nc2ccccc2n1C
50 µM
  Percent Effect: -0.2926%

## CCOc1ccc(NC(=O)[C@H](C)N(C)C)cc1CO
50 µM
  Percent Effect: 1.908%

## COC(=O)c1ccc2c(c1)N(C)C(=O)CO2
50 µM
  Percent Effect: -4.49%

## CCCNC(=O)C1CCCN1 (stereo not given)
50 µM
  Percent Effect: 2.398%

## CN1CCC(c2n[nH]cc2-c2ccnc(N)c2)C1 (stereo not given)
10 µM
  Percent Effect: -7.314%

## Cc1cccc(NC(=O)NC2CCN(C)CC2)c1
50 µM
  Percent Effect: -9.939%

## C[C@@H]1CNC[C@H]1c1nc(-c2ccncc2)no1
50 µM
  Percent Effect: 1.432%

## Cc1nn(C)c2c(=O)n(Cc3ccc(F)cc3)nnc12
10 µM
  Percent Effect: 62.42%

## NC(=O)NC(=O)CSc1ncccn1
50 µM
  Percent Effect: -2.425%

## COc1c(C(=O)NCC2CCCO2)nnn1Cc1ccccc1 (stereo not given)
10 µM
  Percent Effect: 62.42%

## Cc1cc(C)cc(NC(=O)CN2CCC(O)CC2)c1
50 µM
  Percent Effect: 5.146%

## N#CC1CCCN(C(=O)c2cnc3ccccc3c2)C1 (stereo not given)
50 µM
  Percent Effect: -3.341%

## CCn1ncnc1CN1CCC2(CCN(C)C2)CC1
50 µM
  Percent Effect: 28.33%

## O=C(Cn1cc(Br)cn1)N1N=CCC1(O)C(F)(F)F (stereo not given)
50 µM
  Percent Effect: -25.92%

## Cc1c(Cl)cccc1NC(=O)CSc1nnc[nH]1
50 µM
  Percent Effect: -6.056%

## Cc1cc(C(=O)NCc2ccco2)nn1C
10 µM
  Percent Effect: 56.09%

## COc1ccc(C2NC(=O)c3cccnc3N2)cc1F (stereo not given)
50 µM
  Percent Effect: 6.983%

## CCC1=NC(SCC(=O)c2ccc(C)cc2)c2cc(CC)sc2N1 (stereo not given)
10 µM
  Percent Effect: 65.66%

## Cn1nccc1CCC(=O)NCCN1CCCC1
50 µM
  Percent Effect: 10.39%

## Cc1nn(CCO)c(NC(C)c2nccs2)c1C (stereo not given)
50 µM
  Percent Effect: -2.968%

## Cc1cc(C(=O)NCC(C)C)nn1C
10 µM
  Percent Effect: 9.135%

## CC(C(=O)Nc1nccs1)N1CCc2nn(C)c(=O)cc2C1 (stereo not given)
10 µM
  Percent Effect: 7.43%

## CC(CC(=O)NCCCS(N)(=O)=O)c1cccc(F)c1 (stereo not given)
50 µM
  Percent Effect: 3.903%

## O=C(CNC(=O)c1cccs1)c1ccccc1
50 µM
  Percent Effect: -23.7%

## Cc1ccc(C(=O)Nc2c(C(=O)N(C)C)nn(C)c2C)cc1C
10 µM
  Percent Effect: 61.35%

## CC(C)(C)C(=O)CCN1CCCCC1
50 µM
  Percent Effect: 28.4%

## CCC(OC)C(=O)N1CC(Oc2ccccc2F)C1 (stereo not given)
50 µM
  Percent Effect: -7.864%

## CC(NC(=O)NCCCN1CCCC1=O)c1ccco1 (stereo not given)
50 µM
  Percent Effect: -1.872%

## Clc1ccccc1C1(c2ccnc(-c3ccncc3)n2)CCNCC1
10 µM
  Percent Effect: 16.95%

## Cn1cc(N2CC3(COCCN(Cc4nccs4)C3)OCC2=O)cn1.O=C(O)C(F)(F)F (stereo not given)
10 µM
  Percent Effect: 3.864%

## Cc1nn(C)c2c(=O)n(Cc3ccccc3)nnc12
10 µM
  Percent Effect: 61.89%

## Cc1cc(CN)sc1C
50 µM
  Percent Effect: 12.43%

## COc1ccc(NC(=O)Cn2nc(C)c(C(C)=O)c2C)cc1
10 µM
  Percent Effect: 89.45%

## CC(=O)c1ccc(OCC(O)CNC2CCCC2)cc1 (stereo not given)
50 µM
  Percent Effect: 6.61%

## CNc1cc(-c2cccc(OC)c2OC)nc(N)n1
50 µM
  Percent Effect: 50.78%

## COCc1nc(CCN)no1
50 µM
  Percent Effect: -5.41%

## COc1ccc(C2CCCN2c2cnccn2)c(OC)c1 (stereo not given)
10 µM
  Percent Effect: -3.299%

## O=C(COc1ccccc1)NCCn1ccnc1
50 µM
  Percent Effect: -5.476%

## Cn1ncc2c(N3CCC3)nc(-c3ccncc3)nc21
10 µM
  Percent Effect: -3.528%

## CC(C)c1cc(NC(=O)c2ccncc2)[nH]n1
10 µM
  Percent Effect: 64.12%

## COc1ccc(CN2CCCC2)cc1Oc1ccc2c(c1)CC(CN)O2 (stereo not given)
10 µM
  Percent Effect: -15.09%

## COc1cc(Br)c(CN)cc1OC
50 µM
  Percent Effect: 44.43%

## Cc1cc(C(=O)NC(C)c2ccncc2)ncn1 (stereo not given)
50 µM
  Percent Effect: 8.375%

## CCN(CC)CCNC(=O)c1cnc(C(C)(C)C)s1
10 µM
  Percent Effect: 0.3139%

## Cc1ccc(CN(CCCn2ccnc2)Cc2cnn(C)c2)s1.O=C(O)CC(O)(CC(=O)O)C(=O)O
10 µM
  Percent Effect: -58.36%

## CC(c1cccnc1)N(C)C(=O)c1ccccc1C#N (stereo not given)
50 µM
  Percent Effect: -2.098%

## O=C(COc1ccc(F)cc1)Nc1ccon1
50 µM
  Percent Effect: -3.156%

## Cc1cc(NC(=O)c2ccc(S(C)(=O)=O)cc2)no1
50 µM
  Percent Effect: 1.537%

## Clc1ccccc1-c1cc(CNc2ncnc3c2CCNCC3)no1
10 µM
  Percent Effect: 22.17%

## OC1CN(Cc2ccc(OCc3ccccn3)cc2)C1
50 µM
  Percent Effect: -10.4%

## Cc1[nH]c2ccccc2c1-c1ccnc(NC[C@H](O)CO)n1
10 µM
  Percent Effect: 15.34%

Reference: ChEMBL document CHEMBL3988442, “University of Dundee, Small-Polar-MMV Screening Library” (2021)
